Reference: PubChem BioAssay AID1159580 (chemical genetic matrix, 2015)
Several values for one entry are separate records, joined by “and”; a condition that tells them apart may be missing. Equal values may be shown once. About 2,000 (36%) of roughly 5,500 compounds were called active. Another 18% or so got no clear call; they are omitted. Rule as the data show it: active = normalized growth mostly below about 0.91 (no sharp cut-off); inconclusive = no clear call, values can overlap the other calls; inactive = mostly above about 0.92. This is one part of the list.

Experiment: chemical genetic growth profiling, strain panel (AID 1159580);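 also: tested at 20 µM; growth read once vehicle control cultures reached saturation at 30 °C; 1 = growth at the plate median or of vehicle wells; lower values mean less growth of the strain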
Conditions: S. cerevisiae deletion strains, growth OD

Measured: normalized growth

OC/C=C/c1ccc(O)c(O)c1
inactive: locus YAL013W, strain DEP1, stronger effect = lower value 0.995 | locus YAL021C, strain ccr4, stronger effect = lower value 0.977 | locus YAL026C, strain drs2, stronger effect = lower value 1 | locus YAL030W, strain snc1, stronger effect = lower value 0.995 | locus YBL061C, strain skt5, stronger effect = lower value 0.996 | locus YBR009C, strain hhf1, stronger effect = lower value 0.994 | locus YBR021W, strain FUR4, stronger effect = lower value 1.03 | locus YBR023C, strain chs3, stronger effect = lower value 0.995 | locus YBR171W, strain sec66, stronger effect = lower value 1.01 | locus YBR229C, strain ROT2, stronger effect = lower value 1 | locus YBR231C, strain swc5, stronger effect = lower value 0.993 | locus YBR279W, strain paf1, stronger effect = lower value 0.996 | locus YCL011C, strain gbp2, stronger effect = lower value 0.994 | locus YCL016C, strain dcc1, stronger effect = lower value 0.995 | locus YCL029C, strain bik1, stronger effect = lower value 0.96 | locus YCL061C, strain MRC1, stronger effect = lower value 0.996 | locus YCL069W, strain vba3, stronger effect = lower value 0.992 | locus YCR088W, strain abp1, stronger effect = lower value 1.01 | locus YDL005C, strain med2, stronger effect = lower value 0.996 | locus YDL035C, strain GPR1, stronger effect = lower value 1.02 | locus YDL040C, strain nat1, stronger effect = lower value 0.988 | locus YDL074C, strain BRE1, stronger effect = lower value 0.945 | locus YDL101C, strain DUN1, stronger effect = lower value 0.991 | locus YDL134C, strain PPH21, stronger effect = lower value 1.05 | locus YDL185W, strain tfp1, stronger effect = lower value 0.953 | locus YDL192W, strain arf1, stronger effect = lower value 0.973 | locus YDR001C, strain nth1, stronger effect = lower value 0.994 | locus YDR069C, strain doa4, stronger effect = lower value 1.01 | locus YDR101C, strain arx1, stronger effect = lower value 0.962 | locus YDR137W, strain rgp1, stronger effect = lower value 0.968 | locus YDR159W, strain sac3, stronger effect = lower value 0.966 | locus YDR162C, strain NBP2, stronger effect = lower value 0.993 | locus YDR195W, strain ref2 0.951 | locus YDR297W, strain sur2, stronger effect = lower value 1 | locus YDR318W, strain mcm21, stronger effect = lower value 0.984 | locus YDR334W, strain swr1, stronger effect = lower value 0.991 | locus YDR335W, strain msn5, stronger effect = lower value 0.996 | locus YDR388W, stronger effect = lower value 0.98 | locus YDR392W, strain spt3, stronger effect = lower value 1.01 | locus YDR502C, strain sam2, stronger effect = lower value 0.993 | locus YEL003W, strain gim4, stronger effect = lower value 0.997 | locus YEL037C, strain rad23, stronger effect = lower value 1 | locus YEL061C, strain CIN8 (second series), stronger effect = lower value 0.991 | locus YEL061C, strain CIN8, stronger effect = lower value 0.978 | locus YER015W, strain faa2, stronger effect = lower value 1 | locus YER016W, strain bim1, stronger effect = lower value 0.992 | locus YER110C, stronger effect = lower value 0.954 | locus YER111C, strain swi4, stronger effect = lower value 1.01 | locus YER155C, strain BEM2 (second series), stronger effect = lower value 0.991 | locus YER155C, strain BEM2, stronger effect = lower value 0.987 | locus YER167W, strain BCK2, stronger effect = lower value 0.978 | locus YFR010W, strain ubp6, stronger effect = lower value 0.999 | locus YGL078C, strain dbp3, stronger effect = lower value 1.02 | locus YGL086W, strain mad1, stronger effect = lower value 0.937 | locus YGL167C, strain pmr1, stronger effect = lower value 1 | locus YGL173C, strain kem1, stronger effect = lower value 1.01 | locus YGL227W, strain vid30, stronger effect = lower value 1.01 | locus YGL240W, strain doc1, stronger effect = lower value 1.03 | locus YGL248W, strain PDE1, stronger effect = lower value 1.01 | locus YGL253W, strain hxk2, stronger effect = lower value 1.01 | locus YGR135W, strain pre9, stronger effect = lower value 1 | locus YHR013C, strain ard1, stronger effect = lower value 0.976 | locus YHR027C, strain rpn1, stronger effect = lower value 0.987 | locus YHR030C, strain SLT2, stronger effect = lower value 0.978 and 0.986 | locus YHR079C, strain IRE1 (second series), stronger effect = lower value 0.96 | locus YHR079C, strain IRE1, stronger effect = lower value 0.996 | locus YHR094C, strain hxt1, stronger effect = lower value 0.969 | locus YHR129C, strain ARP1, stronger effect = lower value 0.991 | locus YHR142W, strain chs7, stronger effect = lower value 1 | locus YHR200W, strain rpn10, stronger effect = lower value 0.966 | locus YIL066C, strain RNR3, stronger effect = lower value 0.996 | locus YIL073C, strain SPO22, stronger effect = lower value 0.912 | locus YIL125W, strain kgd1, stronger effect = lower value 0.98 | locus YIR030C, strain dcg1, stronger effect = lower value 0.969 | locus YJL092W, strain hpr5, stronger effect = lower value 0.995 | locus YJL095W, strain BCK1 (second series), stronger effect = lower value 1 | locus YJL095W, strain BCK1, stronger effect = lower value 1.02 and 0.999 | locus YJL115W, strain asf1, stronger effect = lower value 0.999 | locus YJL129C, strain trk1, stronger effect = lower value 0.994 | locus YJL134W, strain LCB3, stronger effect = lower value 0.986 | locus YJL154C, strain vps35, stronger effect = lower value 0.998 | locus YJL164C, strain tpk1, stronger effect = lower value 0.998 | locus YJL166W, strain qcr8, stronger effect = lower value 1 | locus YJL168C, strain set2, stronger effect = lower value 0.962 | locus YJL187C, strain SWE1 (second series), stronger effect = lower value 0.997 | locus YJL187C, strain SWE1, stronger effect = lower value 0.992 | locus YJR043C, strain POL32, stronger effect = lower value 1.02 | locus YJR066W, strain TOR1, stronger effect = lower value 0.946 | locus YJR075W, strain HOC1, stronger effect = lower value 0.984 | locus YKL009W, strain mrt4, stronger effect = lower value 1.01 | locus YKL068W, stronger effect = lower value 0.959 | locus YKL085W, strain MDH1 (second series), stronger effect = lower value 0.95 | locus YKL085W, strain MDH1, stronger effect = lower value 0.95 | locus YKL160W, strain elf1, stronger effect = lower value 1 | locus YKR001C, strain vps1, stronger effect = lower value 0.972 | locus YKR026C, strain gcn3, stronger effect = lower value 1 | locus YKR091W, strain srl3, stronger effect = lower value 1 | locus YLL001W, strain dnm1, stronger effect = lower value 0.989 | locus YLL026W, stronger effect = lower value 1 | locus YLL041C, strain sdh2, stronger effect = lower value 0.999 | locus YLR027C, strain aat2, stronger effect = lower value 0.988 | locus YLR039C, strain RIC1, stronger effect = lower value 0.938 | locus YLR058C, strain SHM2, stronger effect = lower value 0.996 | locus YLR102C, strain apc9, stronger effect = lower value 0.961 | locus YLR113W, strain HOG1, stronger effect = lower value 0.98 | locus YLR221C, strain rsa3, stronger effect = lower value 1 | locus YLR258W, strain gsy2, stronger effect = lower value 1.02 | locus YLR262C, strain YPT6 (second series), stronger effect = lower value 0.991 | locus YLR262C, strain YPT6, stronger effect = lower value 0.942 | locus YLR268W, strain sec22, stronger effect = lower value 0.96 | locus YLR320W, strain mms22, stronger effect = lower value 1 | locus YLR330W, strain CHS5, stronger effect = lower value 0.934 | locus YLR342W, strain FKS1 (second series), stronger effect = lower value 1.04 | locus YLR342W, strain FKS1, stronger effect = lower value 1.01 | locus YLR357W, strain rsc2, stronger effect = lower value 0.988 | locus YLR370C, strain arc18, stronger effect = lower value 0.993 | locus YLR384C, strain iki3, stronger effect = lower value 0.992 | locus YLR418C, strain cdc73, stronger effect = lower value 0.988 | locus YML016C, strain PPZ1, stronger effect = lower value 0.992 | locus YML032C, strain rad52, stronger effect = lower value 1.01 | locus YML120C, strain ndi1, stronger effect = lower value 0.992 | locus YML124C, strain tub3, stronger effect = lower value 0.96 | locus YMR058W, strain fet3, stronger effect = lower value 1.01 | locus YMR078C, strain ctf18, stronger effect = lower value 0.95 | locus YMR125W, strain sto1, stronger effect = lower value 0.995 | locus YMR129W, stronger effect = lower value 0.997 | locus YMR205C, strain PFK2, stronger effect = lower value 0.983 | locus YMR223W, strain ubp8, stronger effect = lower value 0.98 | locus YMR231W, strain pep5, stronger effect = lower value 0.979 | locus YMR263W, strain SAP30, stronger effect = lower value 0.989 | locus YMR307W, strain GAS1, stronger effect = lower value 1.09 | locus YNL067W, strain RPL9B, stronger effect = lower value 0.997 | locus YNL071W, strain lat1, stronger effect = lower value 0.993 | locus YNL128W, strain TEP1, stronger effect = lower value 0.966 | locus YNL153C, strain GIM3, stronger effect = lower value 0.999 | locus YNL183C, strain NPR1, stronger effect = lower value 0.963 | locus YNL209W, strain ssb2, stronger effect = lower value 0.991 | locus YNL233W, strain BNI4, stronger effect = lower value 0.994 | locus YNL248C, strain rpa49, stronger effect = lower value 1 | locus YNL250W, strain rad50, stronger effect = lower value 0.909 | locus YNL271C, strain bni1, stronger effect = lower value 0.963 | locus YNL298W, strain CLA4, stronger effect = lower value 0.991 | locus YNL307C, strain MCK1, stronger effect = lower value 0.953 | locus YNL322C, strain KRE1 (second series), stronger effect = lower value 1 | locus YNR049C, strain mso1, stronger effect = lower value 0.997 | locus YNR052C, strain pop2, stronger effect = lower value 0.98 | locus YOL012C, strain htz1 0.905 | locus YOL147C, strain pex11, stronger effect = lower value 0.963 | locus YOR001W, strain rrp6, stronger effect = lower value 1.01 | locus YOR061W, strain CKA2, stronger effect = lower value 0.995 | locus YOR069W, strain VPS5, stronger effect = lower value 0.986 | locus YOR070C, strain gyp1, stronger effect = lower value 0.985 | locus YOR080W, strain dia2, stronger effect = lower value 0.994 | locus YOR083W, strain WHI5, stronger effect = lower value 1 | locus YOR106W, strain vam3, stronger effect = lower value 1.01 | locus YOR136W, strain idh2, stronger effect = lower value 0.953 | locus YOR144C, strain elg1, stronger effect = lower value 0.971 | locus YOR184W, strain ser1, stronger effect = lower value 1.02 | locus YOR231W, strain MKK1, stronger effect = lower value 1 | locus YOR265W, strain rbl2, stronger effect = lower value 0.989 | locus YOR270C, strain vph1, stronger effect = lower value 0.994 | locus YOR290C, strain snf2, stronger effect = lower value 1.02 | locus YOR316C, strain cot1, stronger effect = lower value 0.957 | locus YPL051W, strain arl3, stronger effect = lower value 1.05 | locus YPL055C, strain LGE1, stronger effect = lower value 1 | locus YPL078C, strain atp4, stronger effect = lower value 0.994 | locus YPL106C, strain sse1, stronger effect = lower value 0.988 | locus YPL240C, strain hsp82, stronger effect = lower value 0.995 | locus YPL241C, strain CIN2, stronger effect = lower value 0.988 | locus YPL256C, strain CLN2, stronger effect = lower value 0.956 | locus YPR119W, strain clb2, stronger effect = lower value 0.946 | locus YPR141C, strain kar3, stronger effect = lower value 0.938 | locus YPR163C, strain tif3, stronger effect = lower value 0.973 | locus YPR167C, strain met16, stronger effect = lower value 0.967 | strain wtn01, stronger effect = lower value 0.949
active: locus YGR252W, strain gcn5, stronger effect = lower value 1.24 [resistant] | locus YLR371W, strain rom2, stronger effect = lower value 0.86
